D1 potentiator: enhances dopamine response at the human D1 receptor. potentiation, % at 10 µM. HEK293 TREx D1 cells, calcium flux, dopamine EC20 potentiation. P21728. hit rate 0.036% among 360,000; in the data active = potentiation above about 30%; note: 0% is about no effect
D1 antag: human D1 dopamine receptor antagonism; AID 504652; P21728; hit rate 3.2% among 360,000; activity change, negative = inhibition, % at 10 µM; HEK293 TREx D1 cells, calcium flux, dopamine EC80; active compounds read low; in the data active = activity change below about -30%; note: % is set by controls: 0 for no effect and ±100 for the full control effect
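Tetracycline-induced HEK293 T-REx cells with force-coupled D1 receptor were loaded with a no-wash calcium dye. Compound was added after a 10 s baseline and read kinetically for 180 s; EC80 dopamine was then added and calcium flux followed another 180 s.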
D1 agonist: human D1 receptor agonism; P21728; AID 504660; HEK293 T-REx D1 cells, calcium flux, agonist mode; activation, % at 2 µM; hit rate 1% among 360,000; note: 0% is about no effect
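Agonism was scored from calcium flux recorded over 180 s (1 read/s) after pintool compound addition, following a 10-cycle baseline. Cells were inducible force-coupled HEK293 TREx D1, plated overnight at 30 C and loaded with no-wash calcium dye.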
TRHR enhancer: TRH receptor (human) allosteric enhancement; enhancement, % at 2 µM; hit rate 0.66% among 360,000; P34981; TRHR cells, fluo-8 calcium fluorescence, EC20 TRH enhancement; in the data active = enhancement above about 30%; note: 0% is about no effect
Target sequence (P34981 whole entry, looked up): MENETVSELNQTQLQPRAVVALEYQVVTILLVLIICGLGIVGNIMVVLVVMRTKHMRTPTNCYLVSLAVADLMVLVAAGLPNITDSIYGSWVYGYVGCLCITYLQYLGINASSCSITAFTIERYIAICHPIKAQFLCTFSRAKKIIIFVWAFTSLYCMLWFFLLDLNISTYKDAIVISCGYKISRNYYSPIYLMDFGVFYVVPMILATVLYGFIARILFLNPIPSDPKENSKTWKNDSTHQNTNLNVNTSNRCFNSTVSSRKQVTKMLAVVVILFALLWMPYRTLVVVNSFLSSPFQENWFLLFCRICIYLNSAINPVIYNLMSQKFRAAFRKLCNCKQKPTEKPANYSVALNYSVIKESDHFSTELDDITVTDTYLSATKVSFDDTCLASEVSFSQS
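Enhancer read-out: after compound pinning and an initial kinetic agonist-mode read, an EC20 of TRH (10 nM final) was injected and fluo-8 calcium signal (Ex 480/Em 530) followed at 1 s/cycle for 100 cycles in TRHR-expressing cells.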
TRHR agonist: activates the human TRH receptor; TRHR cells, calcium flux fluo-8, FDSS agonist mode; activation, % at 2 µM; hit rate 0.18% among 360,000; AID 493084; note: 0% is about no effect
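TRHR-expressing cells, plated overnight in medium with 10% serum, were loaded with fluo-8 calcium dye at room temperature. After a 10 s baseline, library compound was pin-added and calcium release was recorded kinetically (ex 480/em 530) as agonist response.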
* marks the source's active call; other numbers are inactive results; x = not tested or not shown; ! = a repeat was not active. Most compounds without a hit are left out; they make up all but 4.6% or so of the library. Cut-off read from the data, not from the text of the source, unless noted: active = activation above about 30%; inactive = the rest.

SMILES	D1 potentiator	D1 antag	D1 agonist	TRHR enhancer	TRHR agonist
O=C(COc1ccccc1Cl)Nc1ccc(-c2nc3ccccc3s2)cc1	5.9	-6.5	1.4	3.2	3.1
O=C(CN(c1ccccc1)S(=O)(=O)c1ccc(F)cc1)NC1CCS(=O)(=O)C1 (configuration not stated)	-2.6	11.4	3.1	-1.1	0.0
COc1ccccc1CN1CCCCC1C(=O)O (configuration not stated)	4.7	-7.2	3.9	40.9*	0.5
COC(=O)c1cc2occc2n1CC(=O)Nc1ccc(N(C)C)cc1	-0.6	15.4	4.1	-2.4	-0.3
COc1ccc(S(=O)(=O)N(CC(=O)NCCSCc2ccccc2)c2ccc(C)cc2)cc1	1.9	-15.7	31.8*	-11.1	5.8
O=C(Nc1ccc(Oc2ccc(Br)cc2)cc1)C1=CC=CN2CCS(=O)(=O)N=C12	-9.3	-47.6*	10.5	3.2	1.2
CC(=O)Nc1cccc(NC(=O)Nc2cccc(F)c2)c1	1.6	-7.7	2.9	1.6	0.7
O=C(COc1ccccc1)Nc1cccc(-c2ccc(N3CCOCC3)nn2)c1	2.1	-72.5*	1.0	4.4	-0.1
Cc1ccc2c(CNCc3cccs3)c(C(=O)O)n(Cc3ccc(F)cc3)c2c1	1.4	35.3	0.4	-3.6	-0.3
O=S(=O)(NCCC1=CCCCC1)c1ccccc1Br	-4.7	19.9	5.2	3.0	0.3
Cc1cccc(N2N=C(C(=O)N3CC(=O)Nc4ccccc43)CCC2=O)c1	-4.9	2.5	1.2	0.9	-0.4
Cc1ccc(OC(C)C(=O)N2CCN(CCc3ccncc3)CC2)cc1C (configuration not stated)	-0.7	-12.3	2.5	1.1	-1.4
COc1ccc(C2(O)CCN(CC(=O)Nc3nccs3)CC2)c(OC)c1	-19.6	-30.5*	1.8	4.2	-0.1
COc1ccccc1N(CC(=O)NCCSc1ccccc1)S(C)(=O)=O	2.6	-6.3	-0.6	-2.2	-0.3
COC(=O)c1nc(Nc2cc(F)cc(F)c2)nc(NC2CCCC2)n1	4.4	21.7	4.6	-1.1	2.0
Cc1c(C(=O)OC2CCCC2)[nH]c2c1C(=O)CC(c1ccc(C(C)(C)C)cc1)C2 (configuration not stated)	1.5	-31.0*	3.4	0.5	0.0
COc1ccc(-c2cn3cccnc3n2)cc1NC(=O)c1c(F)cccc1F	-2.8	-34.8*	-0.8	1.3	-0.2
Cc1coc2cc3oc(=O)c(CCC(=O)N4CCC(C(=O)O)(c5ccccc5)CC4)c(C)c3cc12	-4.4	-6.4	13.3	6.2	0.0
Cn1nc(C(=O)NCc2ccccc2Cl)c2c1-c1ccccc1SC2	-1.3	-32.7*	-0.2	5.9	0.2
CCOc1ccc(Nc2sc(C(=O)c3ccc(F)cc3)c(N)c2S(=O)(=O)c2ccc(C)cc2)cc1	-0.5	-40.6*	48.1*	1.8	2.7
CCCCn1c(N)c(N(CC)C(=O)c2cccc(OC)c2)c(=O)[nH]c1=O	-4.5	-31.5*	1.4	-2.4	0.7
COc1ccccc1C(=O)Nc1ccc(OCc2cc(=O)n3cccc(C)c3n2)cc1	3.3	5.9	1.6	2.9	-0.2
Cc1cccc(C)c1NC(=O)N1C2CCC1CC(O)(c1cccnc1)C2 (configuration not stated)	5.2	-2.0	1.7	9.2	0.4
Cc1ccccc1OCC(=O)OCC(=O)N1CCCc2ccccc21	-5.2	29.9	2.6	1.6	0.2
CCc1ccc(-n2nc3ccc(NC(=O)c4cc(Cl)c(OC)c(Cl)c4)cc3n2)cc1	-3.4	-10.9	-0.2	3.3	-0.1
SMILES	D1 potentiator	D1 antag	D1 agonist	TRHR enhancer	TRHR agonist
Nc1c(C(=O)c2ccc(F)cc2)sc(Nc2ccccc2F)c1S(=O)(=O)c1ccc(Br)cc1	-2.7	-25.9	82.8*	-14.1	3.9
O=C(Nc1ccncc1)C1CCN(S(=O)(=O)c2ccc(Cl)c(C(F)(F)F)c2)CC1	x	-24.8	15.4	-3.7	0.0
CN(C)c1ccc(-n2cccc2/C=C/[N+](=O)[O-])cc1	-13.4	-22.4	2.8	-11.2	1.7
O=C(NCCc1ccccc1)c1cc2sccc2n1Cc1ccc(F)cc1	-3.2	-30.6*	8.1	-6.9	0.5
CCN1C(=S)SC(=O)C1=C1C=C(C)N(CCOC)C(C)=C1	4.9	9.7	45.0*	-4.4	14.1
CN(C)/N=C/c1ccc(Sc2ccccc2[N+](=O)[O-])o1	-5.7	-33.0*	1.7	-1.6	-1.6
Cc1ccc(C2(C)NC(=O)N(CC(=O)N(Cc3ccccc3)C(C)(C)C)C2=O)cc1 (configuration not stated)	7.6	-0.8	1.5	-9.9	1.2
O=C(NCc1ccco1)c1c(F)c(F)c(F)c(C(=O)NCc2ccco2)c1F	-2.3	-33.2*	0.7	-5.5	0.3
Cc1nn(Cc2ccccc2)c2sc(C(=O)NCc3cccnc3)cc12	-9.5	-47.4*	1.9	2.2	0.2
CCOc1ccc(S(=O)(=O)N(CC(=O)NCCSc2ccc(C)cc2)c2ccccc2)cc1	-0.8	4.2	9.2	5.2	0.4
Cc1ccc(OCC(=O)Nc2ccc([N+](=O)[O-])cc2)cc1	-3.8	-38.5*	6.8	-3.2	-0.9
Cc1nc(-c2ccc(S(=O)(=O)NCc3ccc(N(C)C)cc3)cc2)co1	-3.8	19.2	5.6	0.3	-0.3
Cc1ccccc1CS(=O)(=O)c1cn(CC(=O)N2CCC(C)CC2)c2ccccc12	-5.0	-64.7*	1.5	-10.3	0.6
CNC(=S)/N=C/NOCc1ccc(Cl)cc1Cl	-6.1	-39.3*	22.5	-3.1	0.6
COCCNC(=O)Cn1cc2c(n1)-c1c(oc(C(=O)N3CCCC3)c1C)CC2	1.9	-27.5	0.4	-0.2	0.0
COc1ccc(C2CC(=O)c3c(C)nc(N4CCN(C=O)CC4)nc3C2)c(OC)c1 (configuration not stated)	-3.9	-2.6	0.0	-3.1	-0.9
CCCCn1c(N)c(N(CCOC)C(=O)c2ccc(Cl)c(S(=O)(=O)N3CCCC3)c2)c(=O)[nH]c1=O	-9.9	-0.7	2.7	-1.0	0.3
COC(=O)C1=C(C)N(Cc2ccccc2)C(=NCc2cccc(Cl)c2)N[C@H]1c1cccc(F)c1	-0.3	-3.8	31.7*	14.2	4.0
COc1cc(/C=C2/C(=N)N3N=C(C(C)C)SC3=NC2=O)ccc1OS(=O)(=O)c1ccccc1	-2.0	-30.7*	1.4	-1.0	0.8
Cc1nn(Cc2ccccc2)c2sc(C(=O)N3CCN(Cc4ccc5c(c4)OCO5)CC3)cc12	-12.9	-31.0*	1.6	0.5	0.3
Cc1cccc(Cl)c1OCCN1CCCC1	-6.2	-40.8*	0.6	-0.3	1.8
COc1cccc(NC(=O)CCS(=O)(=O)c2ccc3c(c2)oc(=O)n3C)c1	2.3	-30.0*!	3.4	7.3	0.3
NC[C@@H]1O[C@H](C23CC4CC(CC(C4)C2)C3)Cc2c1ccc(O)c2O	-5.3	-78.3*	118.3*	3.2	0.2

Screening results deposited in PubChem BioAssay by National Center for Advancing Translational Sciences (NCATS).
